# Biological target: Neuropilin-1 (Homo sapiens) (UniProt O14786)
# Experiment: NRP-1 b1b2 CendR peptide binding inhibitors, dose response, biochemical, FP and AlphaScreen panel (AID 651650)
# Details: NRP-1 b1b2 / RPARPAR peptide binding, FP or AlphaScreen; run 1, at 100 µM (top of the series)
# Chain of Neuropilin-1 (Homo sapiens) (O14786 whole entry, looked up): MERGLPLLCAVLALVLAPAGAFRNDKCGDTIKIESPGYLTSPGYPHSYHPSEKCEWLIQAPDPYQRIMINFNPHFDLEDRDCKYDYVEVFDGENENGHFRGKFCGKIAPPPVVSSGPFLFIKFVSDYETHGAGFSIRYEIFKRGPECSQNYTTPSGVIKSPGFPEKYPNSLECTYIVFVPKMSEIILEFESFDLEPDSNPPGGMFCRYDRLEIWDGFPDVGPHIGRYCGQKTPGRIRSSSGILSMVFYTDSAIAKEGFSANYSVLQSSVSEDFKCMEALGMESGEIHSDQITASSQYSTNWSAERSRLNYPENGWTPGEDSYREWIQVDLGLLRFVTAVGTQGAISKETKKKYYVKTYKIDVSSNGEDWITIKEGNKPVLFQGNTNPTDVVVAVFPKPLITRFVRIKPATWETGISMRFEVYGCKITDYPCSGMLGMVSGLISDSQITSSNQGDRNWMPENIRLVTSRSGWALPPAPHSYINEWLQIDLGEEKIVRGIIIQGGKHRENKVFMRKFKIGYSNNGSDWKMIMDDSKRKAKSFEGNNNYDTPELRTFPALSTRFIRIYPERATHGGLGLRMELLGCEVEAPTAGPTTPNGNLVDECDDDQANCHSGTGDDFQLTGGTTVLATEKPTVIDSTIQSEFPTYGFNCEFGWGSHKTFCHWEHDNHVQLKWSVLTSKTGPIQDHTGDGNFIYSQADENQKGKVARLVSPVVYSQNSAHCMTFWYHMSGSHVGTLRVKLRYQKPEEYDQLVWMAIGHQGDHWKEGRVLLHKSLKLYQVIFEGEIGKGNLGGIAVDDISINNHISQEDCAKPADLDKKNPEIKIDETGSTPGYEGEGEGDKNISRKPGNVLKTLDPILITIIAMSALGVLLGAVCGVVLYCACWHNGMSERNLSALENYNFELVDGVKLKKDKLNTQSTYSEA
row,SMILES,inhibition [%]
1,Cc1onc(-c2ccccc2)c1C(=O)Nc1c(C)n(C)n(-c2ccccc2)c1=O,28.1
2,CCOC(=O)c1cnc(-c2ccccc2)nc1Oc1ccc(OC)cc1,99.5
3,Cc1ccc(C(=O)N/C(=C\c2ccc(-c3ccccc3[N+](=O)[O-])o2)C(=O)NCCCN2CCOCC2)cc1,13.2
4,CC1CCN(C(=O)c2[nH]cnc2C(=O)NCc2ccc(CNC(=O)OC(C)(C)C)cc2)CC1,55.2
5,O=C(c1ccccn1)N1CCN(S(=O)(=O)c2ccccc2)CC1,80.9
6,CNC(=O)Nc1ccccc1C(=O)NCc1ccccc1,25.7
7,Cc1csc(NC(C)c2nc3cc(C(F)(F)F)ccc3n2CCCO)n1 (stereo not drawn),89.7
8,Cc1nc2c(OCCC3CCCCC3)cccn2c1N(C)C(=O)CCC1CCCC1,23.2
9,O=C(CSc1nnc(CNC(=O)C23CC4CC(CC(C4)C2)C3)n1-c1ccccc1)Nc1ccc(F)cc1,4.39
10,CC(=O)C(C(c1ccccc1)N1CCCc2ccccc21)N1CCOCC1 (stereo not drawn),54
11,CCOC(=O)Cc1csc(NC(=O)CSc2ncnc3c2cnn3-c2ccccc2Cl)n1,11.5
12,CC(C)(C)C(=O)c1cnc(Nc2ccccc2)s1,-10.5
13,COc1cc(CN2C[C@@H](CO)O[C@@H](n3cnc4c(N5CCN(c6ccccc6)CC5)ncnc43)C2)cc(OC)c1OC,52.8
14,CCC1CCCCN1CCCNC(=O)C1CCCN(S(=O)(=O)N2CC(C)CC(C)C2)C1 (stereo not drawn),60.7
15,O=C1CCN(Cc2ccccc2)S(=O)(=O)c2ccccc21,54
16,O=C(CCn1c(=O)c2cccn2c2cccnc21)NCc1cccc(Cl)c1,5.81
17,Nc1ncnc2[nH]c(=S)[nH]c12,-4.05
18,CCOC(=O)c1c2ccc(OCC(=O)NN)cc2n2ccccc12,-1.02
19,CCc1cccc(NC(=O)CCc2c(C)nn(-c3ccc(N4CCOCC4)nn3)c2C)c1,75.8

row,SMILES,inhibition [%]
1,CC(CN1CCOCC1)OC(=O)c1ccc2c(c1)OCCO2 (stereo not drawn),19.2
2,Cc1ccc(C(=O)OCC(=O)c2ccc(Cl)s2)s1,32
3,CCCNC(=S)Nc1cccc(C(F)(F)F)c1,-8.06
4,CSc1cccc(CN2CCN(Cc3ccccc3)C(CCO)C2)c1 (stereo not drawn),48.8
5,O=C(COC(=O)C1CC(=O)N(Cc2ccccc2)C1)Nc1ccccc1F (stereo not drawn),56.9
6,CCCCOC(=O)c1ccc(NS(=O)(=O)c2cc(-c3nnnn3CC)ccc2OC)cc1,44.5
7,O=C(c1ncn(Cc2ccccc2)c1C(=O)N1CCc2ccccc2C1)N1CCc2ccccc2C1,23
8,COc1ccc(C(=O)N2CCC(C)(C(=O)NS(=O)(=O)C3CC3)C2)cc1F (stereo not drawn),12.1
9,CCn1c(=O)c(C(=O)NCCNCCO)c(O)c2ccccc21,26.5
10,Cc1cc(C)n2c(Nc3ccc4c(c3)OCCO4)c(-c3ccccn3)nc2n1,6.1
11,CNc1nc(-c2ccc3c(c2)CCN3C(=O)c2ccccc2F)cs1,14.5
12,O=C(NCCCN1CCCC(O)C1)c1cc(COc2ccc(F)cc2F)on1 (stereo not drawn),50.2
13,CCc1ccc(NC(=O)CCn2nc(C)c(S(=O)(=O)N3CCCCC3)c2C)cc1,51.9
14,CC(=O)NCCNc1nc(NC(C)C)nc2ccsc12,-4.88
15,Cn1c(=O)c2c(ncn2CC(COCc2ccccc2)OCc2ccccc2)n(C)c1=O (stereo not drawn),54.8
16,CCc1ccccc1NC(=O)c1ccccc1N1C(=O)C2C3C=CC(C3)C2C1=O (stereo not drawn),21.3
17,COc1ccc(C2CC(C(F)(F)F)n3nc(C(=O)O)c(Cl)c3N2)cc1OC (stereo not drawn),46.4
18,CC(C)C1=C2CCCCC2NC(=O)N1 (stereo not drawn),32.2
19,CCN(Cc1ccncc1)C(=O)c1cc(COc2ccc(F)cc2F)on1,18.1
